Inconclusive results are not listed. Calls of active or inactive are those of the source. The call rests on the fitted dose curve; in most records, active means well fitted curve in the direction sought with a large enough effect; inconclusive means small, poorly fitted or top-dose-only effect, or another doubt; inactive means no such curve, though single readings can be large; an effect the other way counts as inactive or inconclusive.
Key:
[1] = target: Rap guanine nucleotide exchange factor 3 (Homo sapiens) (UniProt O95398); assay: Confirmatory qHTS for antagonist of cAMP-regulated guanine nucleotide exchange factor 3 (EPAC1) (AID 1645880); further: nearly all actives have a fitted effect of over 55% in size; further: potency means the concentration at half of the fitted maximal effect
Sequence of Rap guanine nucleotide exchange factor 3 (Homo sapiens) (O95398 whole entry, looked up): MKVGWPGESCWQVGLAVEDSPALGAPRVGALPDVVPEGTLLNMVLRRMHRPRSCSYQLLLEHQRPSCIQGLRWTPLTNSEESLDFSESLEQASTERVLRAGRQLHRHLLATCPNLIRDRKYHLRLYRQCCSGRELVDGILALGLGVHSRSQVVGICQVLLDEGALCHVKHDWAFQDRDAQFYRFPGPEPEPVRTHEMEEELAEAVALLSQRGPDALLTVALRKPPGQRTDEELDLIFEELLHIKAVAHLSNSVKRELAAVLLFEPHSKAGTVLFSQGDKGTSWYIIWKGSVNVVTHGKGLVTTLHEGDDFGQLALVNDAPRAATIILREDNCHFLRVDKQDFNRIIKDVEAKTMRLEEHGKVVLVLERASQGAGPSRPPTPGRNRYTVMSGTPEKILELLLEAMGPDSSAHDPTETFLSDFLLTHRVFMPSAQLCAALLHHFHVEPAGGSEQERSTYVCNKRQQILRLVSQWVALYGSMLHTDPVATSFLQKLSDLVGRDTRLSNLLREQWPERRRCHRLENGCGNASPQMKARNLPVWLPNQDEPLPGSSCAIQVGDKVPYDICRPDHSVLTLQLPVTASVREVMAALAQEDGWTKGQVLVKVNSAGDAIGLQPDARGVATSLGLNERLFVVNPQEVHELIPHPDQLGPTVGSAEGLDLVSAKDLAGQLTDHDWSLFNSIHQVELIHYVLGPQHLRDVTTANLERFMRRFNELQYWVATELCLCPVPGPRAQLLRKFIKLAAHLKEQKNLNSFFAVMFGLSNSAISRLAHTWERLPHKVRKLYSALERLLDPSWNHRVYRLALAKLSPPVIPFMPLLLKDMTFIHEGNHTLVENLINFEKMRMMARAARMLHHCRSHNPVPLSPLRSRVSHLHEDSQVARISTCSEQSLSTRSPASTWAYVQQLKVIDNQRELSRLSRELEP
Method in brief: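 Nucleotide exchange uses 100 nM EPAC1, 250 nM RAP1B-BODIPY-GDP and 50 uM GDP, with compounds in a concentration-titration series. After 5 min at room temperature, fluorescence (480 nm ex/540 nm em) is read every 5 min for 30 min. Data are normalized to control ATA and DMSO.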

[2] = target: Rap guanine nucleotide exchange factor 3 (Homo sapiens) (UniProt O95398); assay: Confirmatory qHTS for agonist of cAMP-regulated guanine nucleotide exchange factor 3 (EPAC1) (AID 1645881); further: nearly all actives have a fitted effect of over 75% in size; further: potency means the concentration at half of the fitted maximal effect;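 on activation: EPAC1 catalysed release of BODIPY-GDP from Rap1B seen as fluorescence loss; 100% = effect of cAMP agonist control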
[3] = target: Rap guanine nucleotide exchange factor 4 (Homo sapiens) (UniProt Q8WZA2); assay: Confirmatory qHTS for agonist of cAMP-regulated guanine nucleotide exchange factor 4 (EPAC2) (AID 1645884);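 further: nucleotide exchange releases bodipy-GDP from Rap1 and this lowers its fluorescence; nearly all actives have a fitted effect of over 65% in size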; further: potency means the concentration at half of the fitted maximal effect; on activation: on the % scale 0 is the no-effect control and ±100 the full control effect
Sequence of Rap guanine nucleotide exchange factor 4 (Homo sapiens) (Q8WZA2 whole entry, looked up): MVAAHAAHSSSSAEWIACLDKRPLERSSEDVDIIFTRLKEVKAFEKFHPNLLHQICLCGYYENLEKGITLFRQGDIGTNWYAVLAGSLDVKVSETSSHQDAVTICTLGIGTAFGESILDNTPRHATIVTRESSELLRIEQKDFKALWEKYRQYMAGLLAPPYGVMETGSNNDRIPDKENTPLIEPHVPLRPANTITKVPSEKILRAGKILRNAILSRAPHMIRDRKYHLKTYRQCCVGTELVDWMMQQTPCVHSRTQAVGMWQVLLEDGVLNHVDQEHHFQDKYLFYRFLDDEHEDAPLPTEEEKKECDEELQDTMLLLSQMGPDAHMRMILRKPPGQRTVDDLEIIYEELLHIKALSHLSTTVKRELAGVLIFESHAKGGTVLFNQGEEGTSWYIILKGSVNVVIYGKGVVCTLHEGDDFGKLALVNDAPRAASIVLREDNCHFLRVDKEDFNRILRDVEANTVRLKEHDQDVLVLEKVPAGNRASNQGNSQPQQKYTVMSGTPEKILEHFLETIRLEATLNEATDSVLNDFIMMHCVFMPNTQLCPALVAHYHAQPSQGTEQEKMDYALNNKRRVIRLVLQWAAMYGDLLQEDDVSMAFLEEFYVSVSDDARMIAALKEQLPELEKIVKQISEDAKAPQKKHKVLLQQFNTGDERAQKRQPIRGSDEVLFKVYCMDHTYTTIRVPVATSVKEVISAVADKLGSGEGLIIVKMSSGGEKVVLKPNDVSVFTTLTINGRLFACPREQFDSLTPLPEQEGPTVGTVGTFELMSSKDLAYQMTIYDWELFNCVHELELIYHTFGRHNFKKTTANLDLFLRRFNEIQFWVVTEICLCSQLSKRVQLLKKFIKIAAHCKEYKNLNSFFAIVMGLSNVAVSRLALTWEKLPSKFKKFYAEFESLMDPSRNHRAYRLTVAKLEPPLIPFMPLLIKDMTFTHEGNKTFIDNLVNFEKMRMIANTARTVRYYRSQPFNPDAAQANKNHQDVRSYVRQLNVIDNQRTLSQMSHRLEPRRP

[4] = target: Rap guanine nucleotide exchange factor 4 (Homo sapiens) (UniProt Q8WZA2); assay: Confirmatory qHTS for antagonist of cAMP-regulated guanine nucleotide exchange factor 4 (EPAC2) (AID 1645885); further: nearly all actives have a fitted effect of over 25% in size; further: potency means the concentration at half of the fitted maximal effect; on activity change, negative = inhibition: on the % scale 0 is the no-effect control and ±100 the full control effect
[5] = target: Rap guanine nucleotide exchange factor 3 (Homo sapiens) (UniProt O95398); assay: Counterscreen qHTS for antagonist of cAMP-regulated guanine nucleotide exchange factor 3 (EPAC1) (AID 1645888);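 further: fluorescence loss as bound BODIPY-GDP is released from Rap1B; % of control where 0% means no effect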
Method in brief: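 Rap1B-BODIPY-GDP 250 nM + GDP 50 uM; cpds 7-pt, final 9.74 nM–152 uM (activator mode) or from 7.32 nM upwards (inhibitor mode); RT; FI 480/540 nm at 5 and 30 min, then ± cAMP, reread.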

COC(=O)c1cc2oc(C)cc2n1Cc1c(C)cc(C)cc1C
inactive: Potency [1] | Potency [2] | Potency [3] | Potency [4] | Potency [5]

C=CCn1c(-c2ccc(S(=O)(=O)N3CCOCC3)cc2)csc1=Nc1ccccc1
inactive: Potency [1] | Potency [2] | Potency [3] | Potency [4] | Potency [5]

Cc1cccc(C)c1Nc1c(-c2ccccc2F)nc2cccc(C)n12
active: Potency [1] 75.7 µM
inactive: Potency [2] | Potency [3] | Potency [4] | Potency [5]

CCOc1cccc(C(=O)N(Cc2ccc(F)cc2)Cc2ccco2)c1
inactive: Potency [1] | Potency [2] | Potency [3] | Potency [4] | Potency [5]

COc1ccc(OC)c(Nc2ncc3c(n2)CCN(Cc2cc(OC)c(OC)c(OC)c2)C3)c1
inactive: Potency [1] | Potency [2] | Potency [3] | Potency [4] | Potency [5]

CN1CCN(CCC(=O)Nc2ccc(Cl)cc2)CC1
inactive: Potency [1] | Potency [2] | Potency [3] | Potency [4] | Potency [5]

Oc1ccc(-c2csc(Nc3cccnc3)n2)cc1
inactive: Potency [1] | Potency [2] | activation [3] 0.321% [at 17.1 µM, percent relative to cAMP agonist control] | Potency [4] | activity change, negative = inhibition [5] -8.51% [at 30.8 µM]

COC1C(CO)OC(n2c3c(Cl)cccc3c3c4c(c5c6cccc(Cl)c6[nH]c5c32)C(=O)NC4=O)C(O)C1O (stereo not given)
inactive: Potency [1] | Potency [2] | Potency [3] | Potency [4] | Potency [5]

COc1ccc(-n2ccn(Cc3ccccc3Cl)c(=O)c2=O)cc1OC
inactive: Potency [1] | Potency [2] | Potency [3] | Potency [4] | Potency [5]

C=CCn1c(C)cc(C(=O)Cn2ncc(Cl)c(Cl)c2=O)c1C
inactive: Potency [2] | Potency [3] | Potency [4] | Potency [5]
active: Potency [1] 37.9 µM

O=C1C(c2ccccc2)=[N+]([O-])c2ccccc21
inactive: Potency [1] | Potency [2] | Potency [3] | Potency [4] | Potency [5]

O=C(Nc1ccccc1C(F)(F)F)N1CCC(CN2CCc3ccccc3C2)CC1
inactive: Potency [1] | Potency [2] | Potency [3] | Potency [4] | Potency [5]

Cn1cc(C(c2ccccc2)c2ccc(Cl)s2)c2ccccc21 (stereo not given)
inactive: Potency [1] | Potency [2] | Potency [3] | Potency [4] | Potency [5]

N#C/C(=C\c1ccc(O)c([N+](=O)[O-])c1)c1nc2ccccc2s1
inactive: Potency [2] | Potency [3] | Potency [4] | Potency [5]
active: Potency [1] 33.8 µM

Cc1ccc(C)c(-n2c3nc(=O)[nH]c(=O)c-3cc3cc([N+](=O)[O-])ccc32)c1
active: Potency [1] 47.8 µM
inactive: Potency [2] | Potency [3] | Potency [4] | Potency [5]

CCCCn1c(CN2CCOCC2)nc2c1c(=O)n(C)c(=O)n2C
inactive: Potency [1] | Potency [2] | Potency [3] | Potency [4] | Potency [5]

CC(=O)N1CCc2nc3sc(C(=O)Nc4ccc(Cl)cc4F)c(N)c3c(C(F)(F)F)c2C1
inactive: Potency [1] | Potency [2] | Potency [3] | outcome [4] inactive [at 12.7 µM] | Potency [5]

CCOc1cc(/C=C2\C(=N)N3N=C(S(C)(=O)=O)SC3=NC2=O)ccc1OCCOc1cccc(OC)c1
active: Potency [1] 19 µM
inactive: Potency [2] | Potency [3] | Potency [4] | Potency [5]

COc1ccccc1C(=O)NC(=O)COC(=O)C1CC1
inactive: Potency [1] | Potency [2] | Potency [3] | Potency [4] | Potency [5]

O=C(N/N=C/c1ccc(F)cc1)c1cc(-c2ccco2)nc2ccccc12
active: Potency [1] 16.9 µM
inactive: Potency [2] | Potency [3] | Potency [4] | Potency [5]

O=C1NN(c2ccccc2)C(=O)/C1=C\c1ccc(-c2cc([N+](=O)[O-])ccc2O)o1
inactive: Potency [2] | Potency [3] | Potency [5]
active: Potency [1] 37.9 µM | Potency [4] 60.1 µM

CC(=Cc1ccccc1)C=C1SC(=S)N(CCCC(=O)Nc2ccc(C(=O)O)c(O)c2)C1=O
inactive: Potency [2] | Potency [3] | Potency [4] | Potency [5]
active: Potency [1] 37.9 µM

CCN(CC)S(=O)(=O)c1c(Br)cc(C)cc1Br
active: Potency [4] 3.79 µM
inactive: Potency [1] | Potency [2] | activation [3] 0.523% [at 17.1 µM, percent relative to cAMP agonist control] | activity change, negative = inhibition [5] -9.59% [at 30.8 µM]

COc1ccc2c(c1)cc(C(=O)N/N=C/c1c(O)c(C(=O)O)cc3ccccc13)n2C
active: Potency [1] 67.5 µM | Potency [4] 75.7 µM
inactive: Potency [2] | Potency [3] | Potency [5]

COc1ccc(C2NC(=O)N(C)C3=C2C(=O)N(c2cccc(Cl)c2)C3)cc1 (stereo not given)
inactive: Potency [1] | Potency [2] | Potency [3] | Potency [4] | Potency [5]

O=C(CCc1ccc(O)c(O)c1)N/N=C/c1cc2c(cc1[N+](=O)[O-])OCO2
active: Potency [1] 23.9 µM
inactive: Potency [2] | Potency [3] | Potency [4] | Potency [5]

CC(=O)Nc1cccc(NC(=O)CSc2nc(=O)n(CCN3CCOCC3)c3c2CCCC3)c1
inactive: Potency [1] | Potency [2] | Potency [3] | Potency [4] | Potency [5]

NC(=O)c1cc2ccc(O)cc2oc1=NCc1ccccc1
inactive: Potency [1] | Potency [4] | Potency [5]
active: Potency [2] 112 µM | Potency [3] 112 µM

Cc1c(C(=O)OCC(=O)N2CCCC2=O)oc2ccccc12
inactive: Potency [1] | Potency [2] | Potency [3] | Potency [4] | Potency [5]

CC(=O)C(Sc1nnnn1-c1ccc(O)cc1)c1ccccc1 (stereo not given)
inactive: Potency [1] | Potency [2] | Potency [3] | Potency [4] | Potency [5]

OC1(c2ccccc2)CC(c2ccccc2)c2ccccc2O1 (stereo not given)
inactive: Potency [1] | Potency [2] | activation [3] 1.28% [at 17.1 µM, percent relative to cAMP agonist control] | Potency [4] | activity change, negative = inhibition [5] -2.96% [at 30.8 µM]

CCc1ccccc1Oc1nc(NC(C)C)nc2ccsc12
inactive: Potency [1] | Potency [2] | activation [3] 7.29% [at 17.1 µM, percent relative to cAMP agonist control] | Potency [4] | activity change, negative = inhibition [5] -29.4% [at 30.8 µM]

O=C(Nc1nc(-c2ccccc2)cs1)c1ccccc1NS(=O)(=O)c1ccc(F)cc1
active: Potency [1] 19 µM | Potency [4] 19 µM
inactive: Potency [2] | Potency [3] | Potency [5]

CC(C)CN(C(=O)CC1OC(=O)c2ccccc21)c1c(N)n(Cc2ccccc2)c(=O)[nH]c1=O (stereo not given)
inactive: Potency [1] | Potency [2] | Potency [3] | Potency [4] | Potency [5]

CC1CCCCC1NC(=O)COC(=O)c1c2c(nc3ccccc13)/C(=C/c1ccco1)CC2 (stereo not given)
inactive: Potency [2] | Potency [3] | Potency [4] | Potency [5]
active: Potency [1] 75.7 µM

Cc1cc(NC(=O)CSc2sc3c(O)cc(=O)[nH]c3c2C#N)ccc1Br
inactive: Potency [2] | Potency [3] | Potency [4] | Potency [5]
active: Potency [1] 42.6 µM

Cc1ccc(CNC(=O)COc2ccccc2-c2ccccc2)cc1
inactive: Potency [1] | Potency [2] | activation [3] 2.73% [at 17.1 µM, percent relative to cAMP agonist control] | Potency [4] | activity change, negative = inhibition [5] 0.587% [at 30.8 µM]

COc1ccc(C(=O)N2CCc3cc(OC)c(OC)cc3C2c2ccc(OC)c(OC)c2)cc1 (stereo not given)
inactive: Potency [1] | Potency [2] | activation [3] 5.17% [at 17.1 µM, percent relative to cAMP agonist control] | Potency [4] | activity change, negative = inhibition [5] -5.18% [at 30.8 µM]

COc1ccc(Cl)cc1N(C)C(=O)Cc1noc2ccc(C)cc12
inactive: Potency [1] | Potency [2] | Potency [3] | Potency [4] | Potency [5]

CNc1nc(-c2ccc(OC)cc2)c(-c2ccc(OC)cc2)s1
active: Potency [4] 23.9 µM
inactive: Potency [1] | Potency [2] | Potency [3] | Potency [5]

Clc1ccccc1Cn1c(-c2cccs2)nc2ccccc21
inactive: Potency [1] | Potency [2] | Potency [3] | Potency [4] | Potency [5]

CCc1nn2c(-c3ccccc3OC)ccnc2c1-c1ccccc1
inactive: Potency [1] | Potency [2] | Potency [3] | outcome [4] inactive [at 12.7 µM] | Potency [5]

CC(C)c1ccc(NS(=O)(=O)c2cn(C)c(=O)n(C)c2=O)cc1
active: Potency [4] 6.01 µM
inactive: Potency [1] | Potency [2] | Potency [3] | Potency [5]

COc1ccc(-c2onc3ccc(C(C)=O)cc23)cc1
inactive: Potency [1] | Potency [5]
active: Potency [2] 79.4 µM | Potency [3] 79.4 µM | Potency [4] 19 µM

C[C@@H]1CN([C@@H](C)CO)S(=O)(=O)c2ccc(Br)cc2O[C@H]1CN(C)Cc1ccccc1F
inactive: Potency [1] | Potency [2] | Potency [3] | Potency [4] | Potency [5]

COc1cccc2sc(N3CCN(c4nc5ccccc5s4)CC3)nc12
inactive: Potency [1] | Potency [2] | activation [3] 2.2% [at 17.1 µM, percent relative to cAMP agonist control] | Potency [4] | activity change, negative = inhibition [5] -13.4% [at 30.8 µM]

CC1(C(=O)NS(=O)(=O)c2ccc(F)cc2F)CCN1C(=O)C1(c2ccc(Cl)cc2)CCC1 (stereo not given)
inactive: Potency [2] | Potency [3] | Potency [4] | Potency [5]
active: Potency [1] 9.53 µM

CCN(CC)C(=S)Oc1c(Cl)cccc1Cl
inactive: Potency [1] | Potency [2] | activation [3] 7.01% [at 17.1 µM, percent relative to cAMP agonist control] | Potency [4] | activity change, negative = inhibition [5] -19.4% [at 30.8 µM]

COc1ccc(S(=O)(=O)N2CCC[C@H]2C(=O)N2CCC[C@H]2C(=O)N[C@@H](C)c2ccccc2)cc1C
inactive: Potency [1] | Potency [2] | activation [3] 1.42% [at 17.1 µM, percent relative to cAMP agonist control] | Potency [4] | activity change, negative = inhibition [5] 6.49% [at 30.8 µM]

From PubChem BioAssay (NCATS)
